Source: the supplement of paper PMC7411054

How the values were obtained:
Settings in all cases: treatment time: 24 h
A549-ACTB-RAB5A [1] = assay: lowest phenotypically active concentration; higher = less potent
How it was run: (§1)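 Phenotypic activity depended on meeting both a deviation and a reproducibility criterion. The fifteen gene-edited A549, HepG2 and WPMY1 reporter lines were treated at 0.3, 1, 3 or 9 µM for 24 h, four wells each, then imaged live with features normalised to solvent control wells. Deviation required ≥3 of 4 wells past the 95th percentile of control Euclidean distances, and reproducibility a median replicate Pearson correlation above the 95th percentile of non-replicates.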

A549-GM130-SQSTM1 [2] = assay: as above
How it was run: as §1

A549-TUBA1B-RELA [3] = assay: as above
How it was run: as §1

A549-ACTB-RAB5A [4] = assay: phenotypically active (imaging signature differs from DMSO and reproducible) at any of 0.3-9 uM (binary (1 = active, 0 = inactive)); higher = active
How it was run: as §1

A549-CANX-COX4 = assay: as above
How it was run: as §1

A549-GM130-SQSTM1 [5] = assay: as above
How it was run: as §1

A549-TP53BP1-CLTA = assay: as above
How it was run: as §1

A549-TUBA1B-RELA [6] = assay: as above
How it was run: as §1

HepG2-ACTB-RAB5A = assay: as above
How it was run: as §1

HepG2-CANX-COX4 [7] = assay: as above
How it was run: as §1

HepG2-GM130-SQSTM1 = assay: as above
How it was run: as §1

HepG2-TP53BP1-CLTA = assay: as above
How it was run: as §1

HepG2-TUBA1B-RELA = assay: as above
How it was run: as §1

WPMY1-ACTB-RAB5A [8] = assay: as above
How it was run: as §1

WPMY1-CANX-COX4 = assay: as above
How it was run: as §1

WPMY1-GM130-SQSTM1 = assay: as above
How it was run: as §1

WPMY1-TP53BP1-CLTA = assay: as above
How it was run: as §1

WPMY1-TUBA1B-RELA = assay: as above
How it was run: as §1

HepG2-CANX-COX4 [9] = assay: lowest phenotypically active concentration; higher = less potent
How it was run: as §1

WPMY1-ACTB-RAB5A [10] = assay: as above
How it was run: as §1

COC[C@H]1OC(=O)c2coc3c2[C@@]1(C)C1=C(C3=O)[C@@H]2CCC(=O)[C@@]2(C)C[C@H]1OC(C)=O [wortmannin]
3 µM: lowest phenotypically active concentration (A549-GM130-SQSTM1 [2]) | lowest phenotypically active concentration (A549-TUBA1B-RELA [3])
active: phenotypically active (A549-ACTB-RAB5A [4]) 1 | phenotypically active (A549-CANX-COX4) 1 | phenotypically active (A549-GM130-SQSTM1 [5]) 1 | phenotypically active (A549-TP53BP1-CLTA) 1 | phenotypically active (A549-TUBA1B-RELA [6]) 1
1 µM: lowest phenotypically active concentration (A549-ACTB-RAB5A [1])
inactive: phenotypically active (HepG2-ACTB-RAB5A) 0 | phenotypically active (HepG2-CANX-COX4 [7]) 0 | phenotypically active (HepG2-GM130-SQSTM1) 0 | phenotypically active (HepG2-TP53BP1-CLTA) 0 | phenotypically active (HepG2-TUBA1B-RELA) 0 | phenotypically active (WPMY1-ACTB-RAB5A [8]) 0 | phenotypically active (WPMY1-CANX-COX4) 0 | phenotypically active (WPMY1-GM130-SQSTM1) 0 | phenotypically active (WPMY1-TP53BP1-CLTA) 0 | phenotypically active (WPMY1-TUBA1B-RELA) 0

COC(=O)[C@@]1(O)C[C@H]2O[C@]1(C)n1c3ccccc3c3c4c(c5c6ccccc6n2c5c31)C(=O)NC4
≤ 0.3 µM: lowest phenotypically active concentration (A549-ACTB-RAB5A [1]) | lowest phenotypically active concentration (A549-GM130-SQSTM1 [2]) | lowest phenotypically active concentration (A549-TUBA1B-RELA [3]) | lowest phenotypically active concentration (HepG2-CANX-COX4 [9]) | lowest phenotypically active concentration (WPMY1-ACTB-RAB5A [10])
active: phenotypically active (A549-ACTB-RAB5A [4]) 1 | phenotypically active (A549-CANX-COX4) 1 | phenotypically active (A549-GM130-SQSTM1 [5]) 1 | phenotypically active (A549-TP53BP1-CLTA) 1 | phenotypically active (A549-TUBA1B-RELA [6]) 1 | phenotypically active (HepG2-ACTB-RAB5A) 1 | phenotypically active (HepG2-CANX-COX4 [7]) 1 | phenotypically active (HepG2-GM130-SQSTM1) 1 | phenotypically active (HepG2-TP53BP1-CLTA) 1 | phenotypically active (HepG2-TUBA1B-RELA) 1 | phenotypically active (WPMY1-ACTB-RAB5A [8]) 1 | phenotypically active (WPMY1-CANX-COX4) 1 | phenotypically active (WPMY1-GM130-SQSTM1) 1 | phenotypically active (WPMY1-TP53BP1-CLTA) 1 | phenotypically active (WPMY1-TUBA1B-RELA) 1

C[C@@H]1O[C@@H](O[C@H]2C[C@@H](O)[C@]3(CO)[C@H]4[C@H](O)C[C@]5(C)[C@@H](C6=CC(=O)OC6)CC[C@]5(O)[C@@H]4CC[C@]3(O)C2)[C@H](O)[C@H](O)[C@H]1O [Strophantine octahydrate]
1 µM: lowest phenotypically active concentration (A549-ACTB-RAB5A [1]) | lowest phenotypically active concentration (A549-TUBA1B-RELA [3])
active: phenotypically active (A549-ACTB-RAB5A [4]) 1 | phenotypically active (A549-CANX-COX4) 1 | phenotypically active (A549-GM130-SQSTM1 [5]) 1 | phenotypically active (A549-TP53BP1-CLTA) 1 | phenotypically active (A549-TUBA1B-RELA [6]) 1 | phenotypically active (HepG2-ACTB-RAB5A) 1 | phenotypically active (HepG2-CANX-COX4 [7]) 1 | phenotypically active (HepG2-GM130-SQSTM1) 1 | phenotypically active (HepG2-TP53BP1-CLTA) 1 | phenotypically active (HepG2-TUBA1B-RELA) 1 | phenotypically active (WPMY1-ACTB-RAB5A [8]) 1 | phenotypically active (WPMY1-CANX-COX4) 1 | phenotypically active (WPMY1-GM130-SQSTM1) 1 | phenotypically active (WPMY1-TP53BP1-CLTA) 1 | phenotypically active (WPMY1-TUBA1B-RELA) 1
≤ 0.3 µM: lowest phenotypically active concentration (A549-GM130-SQSTM1 [2]) | lowest phenotypically active concentration (HepG2-CANX-COX4 [9]) | lowest phenotypically active concentration (WPMY1-ACTB-RAB5A [10])

CO[C@H](C)[C@](O)(C(=O)OCC1=CCN2CC[C@H](O)[C@@H]12)C(C)C [Heliotrine]
inactive: phenotypically active (A549-ACTB-RAB5A [4]) 0 | phenotypically active (A549-CANX-COX4) 0 | phenotypically active (A549-GM130-SQSTM1 [5]) 0 | phenotypically active (A549-TP53BP1-CLTA) 0 | phenotypically active (A549-TUBA1B-RELA [6]) 0 | phenotypically active (HepG2-ACTB-RAB5A) 0 | phenotypically active (HepG2-CANX-COX4 [7]) 0 | phenotypically active (HepG2-GM130-SQSTM1) 0 | phenotypically active (HepG2-TP53BP1-CLTA) 0 | phenotypically active (HepG2-TUBA1B-RELA) 0 | phenotypically active (WPMY1-ACTB-RAB5A [8]) 0 | phenotypically active (WPMY1-CANX-COX4) 0 | phenotypically active (WPMY1-GM130-SQSTM1) 0 | phenotypically active (WPMY1-TP53BP1-CLTA) 0 | phenotypically active (WPMY1-TUBA1B-RELA) 0

CC[C@@H](C(=O)[C@@H](C)[C@@H](O)[C@H](C)[C@@H]1O[C@@H]([C@@H](CC)C(=O)O)CC[C@@H]1C)[C@H]1O[C@]2(C=C[C@@H](O)[C@]3(CC[C@@](C)([C@H]4CC[C@](O)(CC)[C@H](C)O4)O3)O2)[C@H](C)C[C@@H]1C [Salinomycin Sodium]
≤ 0.3 µM: lowest phenotypically active concentration (A549-ACTB-RAB5A [1]) | lowest phenotypically active concentration (A549-GM130-SQSTM1 [2]) | lowest phenotypically active concentration (A549-TUBA1B-RELA [3]) | lowest phenotypically active concentration (WPMY1-ACTB-RAB5A [10])
active: phenotypically active (A549-ACTB-RAB5A [4]) 1 | phenotypically active (A549-CANX-COX4) 1 | phenotypically active (A549-GM130-SQSTM1 [5]) 1 | phenotypically active (A549-TP53BP1-CLTA) 1 | phenotypically active (A549-TUBA1B-RELA [6]) 1 | phenotypically active (HepG2-ACTB-RAB5A) 1 | phenotypically active (HepG2-CANX-COX4 [7]) 1 | phenotypically active (HepG2-GM130-SQSTM1) 1 | phenotypically active (HepG2-TP53BP1-CLTA) 1 | phenotypically active (HepG2-TUBA1B-RELA) 1 | phenotypically active (WPMY1-ACTB-RAB5A [8]) 1 | phenotypically active (WPMY1-CANX-COX4) 1 | phenotypically active (WPMY1-GM130-SQSTM1) 1 | phenotypically active (WPMY1-TP53BP1-CLTA) 1 | phenotypically active (WPMY1-TUBA1B-RELA) 1
1 µM: lowest phenotypically active concentration (HepG2-CANX-COX4 [9])
